Screening results: PubChem BioAssay, National Center for Advancing Translational Sciences (NCATS)
The list is not random: actives were taken first. Their share in the collection is about 2.3%.
ATXN2 expr inh = Primary qHTS for Inhibitors of ATXN expression; Potency, µM (series often up to 57 µM), usual class: inhibitors; hit rate 0.72% among 360,000; HEK-293 ATXN2-luciferase reporter, luminescence, 24 h; note: nearly all actives have a fitted effect of over 55% in size
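ATXN2-luciferase reporter cells (luciferase flanked by upstream and downstream ATXN2 gene portions) were treated 24 h at 37 °C with compounds at up to 57 uM. SteadyGlo luminescence gave expression; GF-AFC fluorescence gave viability.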
TGFb SMAD3 inh = qHTS for Inhibitors of TGF-b. HepG2 CAGA-GFP TGF-b/SMAD3 reporter, GFP fluorescence, 18 h; TGF-beta stimulated, 500 pg/mL final. Potency, µM (titrated, usually from 46.1 µM), hits mostly inhibitors. hit rate 1.2% among 410,000; note: nearly all actives have a fitted effect of over 65% in size
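Smad-responsive CAGA-GFP expression was quantified in HEPG2 cells exposed to compounds and 500 pg/mL final TGF-beta for 18 h at 37 degrees C; unstimulated wells defined full inhibition.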
HepG2 tox-1 = qHTS for Inhibitors of TGF-b: Cytotox Counterscreen | HepG2 CAGA-GFP viability, ATP luminescence, 18 h | Potency, µM (highest dose often 46.1 µM), actives largely listed as cytotoxic | hit rate 0.76% among 410,000
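HepG2 CAGA-GFP cells (1000/well, DMEM with 1% FBS) received compound, then TGF-beta at 500 pg/mL final, and were incubated 18 hours at 37 degrees C. Viability was read by CellTiter-Glo luminescence. Media-only wells were set as complete cell-killing and DMSO as no toxicity.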
ATXN viability = Viability Counterscreen for Primary qHTS for Inhibitors of ATXN expression; Potency, µM (doses to about 56.7 µM), usual class: cytotoxic; S2 cells (HEK-293 line with an ATXN2-luciferase reporter) viability, CellTiter-Fluor protease fluorescence, 24 h; hit rate 0.49% among 400,000; note: nearly all actives have a fitted effect of over 40% in size
TGFb CAGA inh = qHTS for Inhibitors of TGF-b: Confirmation of Cherry Picks. shares compounds with TGFb SMAD3 inh. HepG2 CAGA-GFP TGF-b reporter, GFP fluorescence, 18 h; cells stimulated with TGF-beta, 500 pg/mL. Potency, µM (titrated, usually from 46.1 µM), hits mostly inhibitors. hit rate 63% among 1,600. AID 720534, 2013; note: nearly all actives have a fitted effect of over 65% in size
HepG2 tox-2 = qHTS for Inhibitors of TGF-b: Cytotox Counterscreen for Cherry Picks; hit rate 27% among 1,600; Potency, µM (highest dose often 46.1 µM), hits mostly inhibitors; HepG2 CAGA-GFP viability, ATP luminescence, 18 h; cells stimulated with TGF-beta, 500 pg/mL; shares compounds with TGFb SMAD3 inh; note: nearly all actives have a fitted effect of over 70% in size
TGFb CCL64 inh = qHTS for Inhibitors of TGF-b: CCL64 Cells Orthogonal Assay for Cherry Picks; shares compounds with TGFb SMAD3 inh; CCL64 CAGA-GFP reporter, TGF-b stimulated, GFP fluorescence, 18 h; Potency, µM (highest dose often 46.1 µM), actives largely listed as inhibitors; hit rate 41% among 1,600; note: nearly all actives have a fitted effect of over 65% in size
COP TGFb inh = qHTS for Inhibitors of TGF-b: Hit Validation in HepG2 Cells using COP promoter | shares compounds with TGFb SMAD3 inh | HepG2 COP-GFP TGF-b reporter, GFP fluorescence, 18 h; cells stimulated by added recombinant TGF-beta | Potency, µM (doses to about 46.1 µM), usual class: inhibitors | hit rate 3% among 1,600 | AID 720537, 2013; note: nearly all actives have a fitted effect of over 70% in size
Numbers stand for hits; 0 = inactive; ? = inconclusive; - = not tested or not shown; ! = a repeat was not active. Calls come from the whole dose curve; as a rule, active = well fitted curve in the direction sought with a large enough effect; inconclusive = small, poorly fitted or top-dose-only effect, or another doubt; inactive = no such curve, though single readings can be large; an effect the other way counts as inactive or inconclusive.

SMILES	ATXN2 expr inh	TGFb SMAD3 inh	HepG2 tox-1	ATXN viability	TGFb CAGA inh	HepG2 tox-2	TGFb CCL64 inh	COP TGFb inh
CC1=C(C(=O)OCC2CCCCC2)C(c2ccccc2F)CC(=O)N1 (stereo not drawn)	0	?	0	0	-	-	-	-
O=C(NCCO)c1ccc(-c2nnc(Nc3ccc(O)cc3)c3ccccc23)cc1	-	0	0	0	-	-	-	-
O=C(Nc1ccccc1C(=O)Nc1nnc(C(F)(F)F)s1)c1ccccc1Cl	13µM	3.5µM	0	?	5.8µM	4.1µM	6.5µM	0
Cc1cc(C)nc(Nc2ccc(N3CCOCC3)cc2)n1	0	0	0	0	-	-	-	-
COc1ccc(CN2CCCC(c3nc(C)ncc3-c3ccc(F)cc3)C2)c(OC)c1OC (stereo not drawn)	-	-	-	0	-	-	-	-
COc1ccc(Nc2nccc(-c3cccc(N)c3)n2)cc1	0	10µM	0	?	8.2µM	5.8µM	8.2µM	0
CCC(C)Sc1cccc(-c2nc3cc(C)ccn3c2NCc2ccccc2)c1 (stereo not drawn)	?	15.8µM	0	?	?	?	16.4µM	0
O=C1C(Cl)=C(NCc2cccnc2)C(=O)c2ccccc21	?	3.16µM	1.41µM	?	4.61µM	6.51µM	?	16.4µM
CC(C)C[C@@H](CN1CCCC1CN1C(=S)NC[C@@H]1Cc1ccc(O)cc1)N1C[C@H](Cc2ccc(O)cc2)N(CCc2ccccc2)C1=S (stereo partly drawn)	?	5.62µM	6.31µM	28.2µM	14.6µM	?	8.2µM	0
O=C(OCc1ccccc1)c1ccc(NCc2cc(O)ccc2O)cc1	10µM	10µM	0	-	5.17µM	16.4µM	2.06µM	0
CC(C)(C)c1ccc(OCCNC(=S)Nc2ccccc2)cc1	0	14µM	0	0	?	?	?	0
Cc1ccc(S(=O)(=O)c2ccc([N+](=O)[O-])cn2)cc1	?	2.8µM	7.1µM	-	3.3µM	2.9µM	3.3µM	5.2µM
O=[N+]([O-])c1c(NCCCO)cc(Sc2nc3ccccc3s2)c2nonc12	?	18µM	0	25µM	?	16µM	6.5µM	16µM
O=[N+]([O-])c1ccc(S(=O)(=O)c2ccccc2)nc1	-	2.5µM	14µM	-	4.1µM	5.8µM	3.3µM	8.2µM
O/N=C/c1ccc2cccc(OCc3ccccc3)c2n1	0	0	0	0	-	-	-	-
CC(=O)Nc1ccc(NC2=C/C(=N/S(=O)(=O)c3cccs3)c3ccccc3C2=O)cc1	15.8µM	5.01µM	6.31µM	10µM	2.59µM	3.26µM	9.2µM	5.17µM
O=C(c1ccc([N+](=O)[O-])s1)N1CCc2ccccc2C1	0	?	0	?	23µM	?	?	0
Cc1nnc(Sc2cc(NCCCO)c([N+](=O)[O-])c3nonc23)s1	?	5µM	0	-	4.6µM	23µM	3.3µM	?
Nc1ccc(C(Cc2ccnc3ccccc23)Cc2ccnc3ccccc23)cc1	-	0	0	-	-	-	-	-
Clc1ccccc1C=NNc1ccccn1	0	?	0	0	-	-	-	-
O=C(O)/C=C/c1ccc([N+](=O)[O-])o1	0	0	0	0	-	-	-	-
COc1ccc(S(=O)(=O)/N=C2\C=C(Nc3ccc(O)cc3)C(=O)c3ccccc32)cc1	3.16µM	0.794µM	0.891µM	6.31µM	0.581µM	4.11µM	1.3µM	?
COc1cc(/C=C/C(=O)c2ccc3c(c2)OCCO3)cc(Br)c1OCC(=O)N(C)C	20µM	4µM	0	28µM	3.7µM	3.3µM	21µM	0
CCC(=O)O[C@]1(C(=O)CO)CC[C@H]2[C@@H]3CCC4=CC(=O)CC[C@]4(C)[C@@H]3CC[C@@]21C	0	-	-	-	-	-	-	-
O=C(Cc1cccc2ccccc12)NCC(=O)N1CCN(CC(=O)Nc2ccc(F)cc2)CC1	-	0	0	0	-	-	-	-
SMILES	ATXN2 expr inh	TGFb SMAD3 inh	HepG2 tox-1	ATXN viability	TGFb CAGA inh	HepG2 tox-2	TGFb CCL64 inh	COP TGFb inh
Cc1cc(C)nc(S/C=C/C(=O)c2ccccc2F)n1	0	3.5µM	0	0	1.8µM	21µM	6.5µM	?
CCOC1=CC2=C(C(=O)C(Cl)=CC2=O)[C@@H]2CN(S(=O)(=O)c3ccc(C)cc3)[C@@H](c3ccccc3)[C@H]12	?	11µM	0	?	4.1µM	?	5.2µM	0
CCC(C)NC(=O)Nc1ccc(Br)cc1 (stereo not drawn)	0	0	0	0	-	-	-	-
O=C(Nc1ccc([N+](=O)[O-])cc1)Nc1cnccn1	0	?	0	0	?	?	?	0
O=C(NCCc1ccccn1)C1CC12CCN(C(=O)c1ccccc1Cl)CC2 (stereo not drawn)	-	-	-	0	-	-	-	-
OC1(c2ccc(Cl)cc2)CCN(Cc2cn[nH]c2-c2ccc(F)cc2)CC1	0	3.98µM	0	0	?	?	25.9µM	0
CCCCCCCC/C=C\CCCCCCCC(=O)NCc1ccc(O)c(OC)c1	0	-	-	0	-	-	-	-
C=CCn1c(SCC#N)nc2cc(Cl)ccc2c1=O	-	0	0	-	-	-	-	-
CC(C)c1nc2cccnc2n1C1CCN(C(=O)Cn2cccn2)CC1	-	-	-	0	-	-	-	-
CCc1ccccc1NC(=S)/N=C(\N)Nc1nc(C)c2cc(C)ccc2n1	0	?	0	?	4.11µM	0	?	0
COc1ccc(C(CNC(=O)c2oc3ccc(OC)cc3c2C)N2CCCC2)cc1 (stereo not drawn)	0	?	0	0	?	?	0	0
CCO[C@@H]1OC(C(=O)NCc2ccccc2)=C[C@H](c2ccc(C(F)(F)F)cc2)[C@H]1CCCO	?	18µM	0	?	?	0	21µM	0
CC1=C(C(=O)Nc2cccc(F)c2)C(c2ccsc2)C2=C(CC(C)(C)CC2=O)N1 (stereo not drawn)	0	10µM	0	?	?	0	0	0
CN(CCc1ccccc1)C(=O)c1cccc(NC(=O)Cc2cccc([N+](=O)[O-])c2)c1	0	7.1µM	0	?	?	0	0	0
Cc1ccc(S(=O)(=O)N2CC=C(c3ccc(F)cc3)CC2)cc1	0	3.2µM	0	?	?	0	0	0
CCOc1cc2c(cc1O)C(=NOC)CC1C2CCC2(C)C(O)CCC12 (stereo not drawn)	0	18µM	0	0	7.3µM	0	7.3µM	0
O=C(Nc1cccc(Cl)c1)Nc1cc(S(=O)(=O)N2CCCCC2)ccc1Cl	?	10µM	0	?	4.1µM	?	4.6µM	0
COc1ccc2[nH]c3c(c2c1)CCNC3=O	0	0	0	0	-	-	-	-
Cc1ccc(Oc2coc3cc(OC(=O)c4cccs4)ccc3c2=O)cc1	0	0	0	0	-	-	-	-
